Laboratory results reported in PubChem BioAssay AID1159580 (chemical genetic matrix, 2015).
“And” between values parts separate entries of the source, which are not always exact repeats. Identical values can stand only once. The whole screen tested about 5,500 compounds, of which about 2,000 (36%) were called active. About 18% were inconclusive and are not listed. No stated cut-off is given here; in the data, active means normalized growth mostly below about 0.91 (no sharp cut-off); inconclusive means no clear call, values can overlap the other calls; inactive means mostly above about 0.92. The list shows a part of the results.

Assay: chemical genetic growth profiling, strain panel (AID 1159580);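 further: tested at 20 µM; growth read once vehicle control cultures reached saturation at 30 °C; 1 = growth at the plate median or of vehicle wells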
Details: S. cerevisiae deletion strains, growth OD

Measured: normalized growth

NCC(=O)c1ccccc1
inactive: locus YAL013W, strain DEP1, stronger effect = lower value 1.02 | locus YAL021C, strain ccr4, stronger effect = lower value 1.02 | locus YAL026C, strain drs2, stronger effect = lower value 1.01 | locus YAL030W, strain snc1, stronger effect = lower value 1 | locus YBL061C, strain skt5, stronger effect = lower value 0.995 | locus YBR009C, strain hhf1, stronger effect = lower value 0.999 | locus YBR021W, strain FUR4, stronger effect = lower value 1.02 | locus YBR023C, strain chs3, stronger effect = lower value 1 | locus YBR171W, strain sec66, stronger effect = lower value 1 | locus YBR229C, strain ROT2, stronger effect = lower value 1.01 | locus YBR231C, strain swc5, stronger effect = lower value 0.998 | locus YBR279W, strain paf1, stronger effect = lower value 1.01 | locus YCL011C, strain gbp2, stronger effect = lower value 1.01 | locus YCL016C, strain dcc1, stronger effect = lower value 1 | locus YCL029C, strain bik1, stronger effect = lower value 0.998 | locus YCL061C, strain MRC1, stronger effect = lower value 0.996 | locus YCL069W, strain vba3, stronger effect = lower value 0.997 | locus YCR088W, strain abp1, stronger effect = lower value 1 | locus YDL005C, strain med2, stronger effect = lower value 0.984 | locus YDL035C, strain GPR1, stronger effect = lower value 1.02 | locus YDL040C, strain nat1, stronger effect = lower value 1 | locus YDL074C, strain BRE1, stronger effect = lower value 1.06 | locus YDL101C, strain DUN1, stronger effect = lower value 1.02 | locus YDL134C, strain PPH21, stronger effect = lower value 1.02 | locus YDL185W, strain tfp1, stronger effect = lower value 0.996 | locus YDL192W, strain arf1, stronger effect = lower value 0.997 | locus YDR001C, strain nth1, stronger effect = lower value 1.01 | locus YDR069C, strain doa4, stronger effect = lower value 1.02 | locus YDR101C, strain arx1, stronger effect = lower value 0.983 | locus YDR137W, strain rgp1, stronger effect = lower value 1.01 | locus YDR150W, strain NUM1, stronger effect = lower value 1.03 | locus YDR159W, strain sac3, stronger effect = lower value 0.993 | locus YDR162C, strain NBP2, stronger effect = lower value 1.04 | locus YDR195W, strain ref2 0.976 | locus YDR297W, strain sur2, stronger effect = lower value 0.989 | locus YDR318W, strain mcm21, stronger effect = lower value 0.982 | locus YDR334W, strain swr1, stronger effect = lower value 0.999 | locus YDR335W, strain msn5, stronger effect = lower value 1.01 | locus YDR388W, stronger effect = lower value 0.991 | locus YDR392W, strain spt3, stronger effect = lower value 1.02 | locus YDR502C, strain sam2, stronger effect = lower value 0.988 | locus YEL003W, strain gim4, stronger effect = lower value 1 | locus YEL037C, strain rad23, stronger effect = lower value 1 | locus YEL061C, strain CIN8 (second series), stronger effect = lower value 1.02 | locus YEL061C, strain CIN8, stronger effect = lower value 1.01 | locus YER015W, strain faa2, stronger effect = lower value 1 | locus YER016W, strain bim1, stronger effect = lower value 0.987 | locus YER110C, stronger effect = lower value 0.996 | locus YER111C, strain swi4, stronger effect = lower value 0.992 | locus YER155C, strain BEM2 (second series), stronger effect = lower value 1 | locus YER155C, strain BEM2, stronger effect = lower value 1.01 | locus YER167W, strain BCK2, stronger effect = lower value 1.02 | locus YFR010W, strain ubp6, stronger effect = lower value 0.999 | locus YGL078C, strain dbp3, stronger effect = lower value 0.994 | locus YGL086W, strain mad1, stronger effect = lower value 1 | locus YGL167C, strain pmr1, stronger effect = lower value 0.997 | locus YGL173C, strain kem1, stronger effect = lower value 0.998 | locus YGL227W, strain vid30, stronger effect = lower value 1.01 | locus YGL240W, strain doc1, stronger effect = lower value 1.02 | locus YGL248W, strain PDE1, stronger effect = lower value 1.02 | locus YGL253W, strain hxk2, stronger effect = lower value 1.02 | locus YGR078C, strain PAC10, stronger effect = lower value 1.02 | locus YGR135W, strain pre9, stronger effect = lower value 0.994 | locus YGR229C, strain SMI1, stronger effect = lower value 1.03 | locus YGR252W, strain gcn5, stronger effect = lower value 0.964 | locus YHR013C, strain ard1, stronger effect = lower value 0.979 | locus YHR027C, strain rpn1, stronger effect = lower value 1.02 | locus YHR030C, strain SLT2, stronger effect = lower value 1.01 and 1.02 | locus YHR079C, strain IRE1 (second series), stronger effect = lower value 0.996 | locus YHR079C, strain IRE1, stronger effect = lower value 1.03 | locus YHR094C, strain hxt1, stronger effect = lower value 0.988 | locus YHR129C, strain ARP1, stronger effect = lower value 1.01 | locus YHR142W, strain chs7, stronger effect = lower value 1.01 | locus YHR200W, strain rpn10, stronger effect = lower value 0.988 | locus YIL066C, strain RNR3, stronger effect = lower value 1.02 | locus YIL073C, strain SPO22, stronger effect = lower value 0.951 | locus YIL125W, strain kgd1, stronger effect = lower value 1 | locus YIR030C, strain dcg1, stronger effect = lower value 0.992 | locus YJL092W, strain hpr5, stronger effect = lower value 1 | locus YJL095W, strain BCK1 (second series), stronger effect = lower value 0.999 | locus YJL095W, strain BCK1, stronger effect = lower value 1.05 and 1.03 | locus YJL115W, strain asf1, stronger effect = lower value 1 | locus YJL129C, strain trk1, stronger effect = lower value 1 | locus YJL134W, strain LCB3, stronger effect = lower value 1.01 | locus YJL154C, strain vps35, stronger effect = lower value 1 | locus YJL164C, strain tpk1, stronger effect = lower value 0.996 | locus YJL166W, strain qcr8, stronger effect = lower value 1.02 | locus YJL168C, strain set2, stronger effect = lower value 0.994 | locus YJL187C, strain SWE1 (second series), stronger effect = lower value 1.02 | locus YJR043C, strain POL32, stronger effect = lower value 1 | locus YJR066W, strain TOR1, stronger effect = lower value 0.997
